# Targets with a hit are over-represented here; the source holds about 8,800 in all. About 0.5% of all pairs of compound and target were hits. Unmarked numbers belong to inactive results.
# Tests used:
# Assay in all cases: log2 fold change, soluble protein after heating vs DMSO (PISA); higher = thermal stabilisation; K562 lysate, 10 uM; active = over 0.2 and 3.5 SD of the protein, either way, in both replicates (recomputed)
# vemurafenib = compound: CCCS(=O)(=O)Nc1ccc(F)c(C(=O)c2c[nH]c3ncc(-c4ccc(Cl)cc4)cc23)c1F [vemurafenib]
# Method in brief: (§1)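 Log-two fold change in thermal stability relative to solvent controls is reported from duplicates. For each sample, crude K562 extract from dounce-homogenised pellets in PBS pH 7.4 with 1 mM MgCl2, at 1 mg/mL protein, was treated with 10 μM compound for 30 min. Aliquots heated for 3 min across 48°C-58°C were pooled, brought to 0.5% NP-40 at 4°C and cleared at 21,000xg for 90 min. The supernatant was quantified by TMTpro 16plex LC-MS/MS with channel sums equalised.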
# [1] = compound: CCCS(=O)(=O)Nc1ccc(F)c(C(=O)c2c[nH]c3ncc(Cl)cc23)c1F
# Method in brief: as §1
# barasertib = compound: CCN(CCCOc1ccc2c(Nc3cc(CC(=O)Nc4cccc(F)c4)[nH]n3)ncnc2c1)CCOP(=O)(O)O [barasertib]
# Method in brief: as §1
# [2] = compound: CC[C@@H]1C(=O)N(C)c2cnc(Nc3ccc(C(=O)NC4CCN(C)CC4)cc3OC)nc2N1C1CCCC1
# Method in brief: as §1
# volasertib = compound: CC[C@@H]1C(=O)N(C)c2cnc(Nc3ccc(C(=O)N[C@H]4CC[C@H](N5CCN(CC6CC6)CC5)CC4)cc3OC)nc2N1C(C)C [volasertib]
# Method in brief: as §1
# [3] = compound: CCn1c(C(=O)N(C2CC2)C2CC2)cc2c3c(ncn3C)c(Nc3cc(C)n(C)n3)nc21
# Method in brief: as §1
# [4] = compound: CCn1cc(-c2ccnc3[nH]c(-c4cccc(CN(C)C)c4)cc23)c(-c2ccc(NC(=O)N(C)C)cc2)n1
# Method in brief: as §1
# [5] = compound: CN1CCC(CNc2ccc3ncc(-c4cccc(OC(F)(F)F)c4)n3n2)CC1
# Method in brief: as §1
# saracatinib = compound: CN1CCN(CCOc2cc(OC3CCOCC3)c3c(Nc4c(Cl)ccc5c4OCO5)ncnc3c2)CC1 [saracatinib]
# Method in brief: as §1
# sotrastaurin = compound: CN1CCN(c2nc(C3=C(c4c[nH]c5ccccc45)C(=O)NC3=O)c3ccccc3n2)CC1 [sotrastaurin]
# Method in brief: as §1
# alvocidib = compound: CN1CC[C@H](c2c(O)cc(O)c3c(=O)cc(-c4ccccc4Cl)oc23)[C@H](O)C1 [alvocidib]
# Method in brief: as §1
# Tubastatin A = compound: CN1CCc2c(c3ccccc3n2Cc2ccc(C(=O)NO)cc2)C1 [Tubastatin A]
# Method in brief: as §1
# [6] = compound: CNC(=O)C1=CC=CC=C1NC2=NC(=NC=C2Cl)NC3=C(C=C(C=C3)N4CCOCC4)OC
# Method in brief: as §1
# defactinib = compound: CNC(=O)c1ccc(Nc2ncc(C(F)(F)F)c(NCc3nccnc3N(C)S(C)(=O)=O)n2)cc1 [defactinib]
# Method in brief: as §1
# [7] = compound: CNc1nc(-c2ccc3c(N)n[nH]c3c2)cc(N2C[C@@H](C(=O)NC3CCCCC3)CC[C@H]2C)n1
# Method in brief: as §1
# encorafenib = compound: COC(=O)N[C@@H](C)CNc1nccc(-c2cn(C(C)C)nc2-c2cc(Cl)cc(NS(C)(=O)=O)c2F)n1 [encorafenib]
# Method in brief: as §1
# [8] = compound: COC(=O)[C@H](CCSC)NC(=O)C1=C(C=C(C=C1)NC[C@H](CS)N)C2=CC=CC=C2
# Method in brief: as §1
# [9] = compound: COc1cc2nc(-c3cc(F)ccc3O)nc(N[C@@H]3CNC[C@H]3C(C)(C)O)c2cc1OC
# Method in brief: as §1
# gefitinib = compound: COc1cc2ncnc(Nc3ccc(F)c(Cl)c3)c2cc1OCCCN1CCOCC1 [gefitinib]
# Method in brief: as §1
# alisertib = compound: COc1cc(Nc2ncc3c(n2)-c2ccc(Cl)cc2C(c2c(F)cccc2OC)=NC3)ccc1C(=O)O [alisertib]
# Method in brief: as §1
# Chain of UniProt P04844 (P04844 whole entry, looked up): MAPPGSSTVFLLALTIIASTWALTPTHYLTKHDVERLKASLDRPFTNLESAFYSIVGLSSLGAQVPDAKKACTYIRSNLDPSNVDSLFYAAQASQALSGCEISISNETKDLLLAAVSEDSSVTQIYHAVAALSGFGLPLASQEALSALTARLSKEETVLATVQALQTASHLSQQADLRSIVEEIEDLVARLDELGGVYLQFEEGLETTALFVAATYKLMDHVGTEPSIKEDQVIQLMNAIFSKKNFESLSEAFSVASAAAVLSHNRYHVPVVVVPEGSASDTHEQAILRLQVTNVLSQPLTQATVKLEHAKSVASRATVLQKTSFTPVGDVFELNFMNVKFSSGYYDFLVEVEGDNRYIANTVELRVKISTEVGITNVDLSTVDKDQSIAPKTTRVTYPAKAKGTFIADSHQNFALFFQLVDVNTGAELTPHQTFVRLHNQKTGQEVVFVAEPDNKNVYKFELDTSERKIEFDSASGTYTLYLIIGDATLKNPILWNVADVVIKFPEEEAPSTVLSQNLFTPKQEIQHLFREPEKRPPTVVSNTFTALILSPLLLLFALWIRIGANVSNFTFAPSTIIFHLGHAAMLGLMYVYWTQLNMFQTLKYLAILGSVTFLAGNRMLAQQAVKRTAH
# Chain of UniProt Q96JX3 (Q96JX3 whole entry, looked up): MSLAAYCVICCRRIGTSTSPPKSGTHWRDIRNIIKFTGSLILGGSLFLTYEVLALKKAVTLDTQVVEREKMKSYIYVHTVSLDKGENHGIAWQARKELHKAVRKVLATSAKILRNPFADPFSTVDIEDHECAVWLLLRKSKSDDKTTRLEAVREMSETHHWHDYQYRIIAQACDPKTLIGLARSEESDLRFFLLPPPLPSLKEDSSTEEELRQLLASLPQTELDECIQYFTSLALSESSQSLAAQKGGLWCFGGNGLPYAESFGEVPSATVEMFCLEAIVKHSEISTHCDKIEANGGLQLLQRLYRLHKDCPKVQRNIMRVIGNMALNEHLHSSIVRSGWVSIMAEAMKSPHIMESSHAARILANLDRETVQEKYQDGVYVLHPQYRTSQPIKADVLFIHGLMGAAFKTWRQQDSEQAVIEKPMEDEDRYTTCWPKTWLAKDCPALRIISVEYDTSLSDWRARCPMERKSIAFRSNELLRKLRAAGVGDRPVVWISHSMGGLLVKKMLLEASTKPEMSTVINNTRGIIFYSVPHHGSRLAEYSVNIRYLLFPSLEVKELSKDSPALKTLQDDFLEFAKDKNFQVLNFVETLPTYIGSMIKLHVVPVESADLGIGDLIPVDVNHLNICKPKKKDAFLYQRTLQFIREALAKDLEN
# Chain of UniProt O15541 (O15541 whole entry, looked up): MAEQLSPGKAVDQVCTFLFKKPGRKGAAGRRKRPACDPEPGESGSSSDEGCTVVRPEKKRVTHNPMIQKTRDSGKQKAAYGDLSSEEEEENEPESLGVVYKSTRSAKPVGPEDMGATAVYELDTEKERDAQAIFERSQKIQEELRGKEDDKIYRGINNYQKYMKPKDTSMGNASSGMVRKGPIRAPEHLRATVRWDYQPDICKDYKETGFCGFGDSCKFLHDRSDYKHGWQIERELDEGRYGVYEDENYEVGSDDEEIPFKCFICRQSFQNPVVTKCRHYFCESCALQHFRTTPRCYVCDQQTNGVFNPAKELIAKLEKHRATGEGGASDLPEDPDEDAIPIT
# Chain of UniProt O75943 (O75943 whole entry, looked up): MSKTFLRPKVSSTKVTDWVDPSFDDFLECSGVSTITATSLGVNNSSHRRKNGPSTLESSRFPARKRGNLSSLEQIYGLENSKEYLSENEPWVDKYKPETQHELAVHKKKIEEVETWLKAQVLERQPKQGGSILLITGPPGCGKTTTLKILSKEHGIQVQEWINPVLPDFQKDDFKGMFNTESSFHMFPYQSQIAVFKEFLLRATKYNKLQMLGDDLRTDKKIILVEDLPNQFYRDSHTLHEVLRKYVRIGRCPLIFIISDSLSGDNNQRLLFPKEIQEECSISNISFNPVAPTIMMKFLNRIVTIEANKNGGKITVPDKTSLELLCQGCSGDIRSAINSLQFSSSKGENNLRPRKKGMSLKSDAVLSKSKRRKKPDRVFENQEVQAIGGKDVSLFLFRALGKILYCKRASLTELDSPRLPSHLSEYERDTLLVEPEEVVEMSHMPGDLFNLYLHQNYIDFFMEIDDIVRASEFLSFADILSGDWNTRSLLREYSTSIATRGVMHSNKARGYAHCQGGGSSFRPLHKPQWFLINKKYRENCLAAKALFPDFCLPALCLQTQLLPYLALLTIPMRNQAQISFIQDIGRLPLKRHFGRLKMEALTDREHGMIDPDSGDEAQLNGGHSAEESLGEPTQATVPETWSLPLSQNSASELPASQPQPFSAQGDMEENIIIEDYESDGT
# Chain of UniProt Q15404 (Q15404 whole entry, looked up): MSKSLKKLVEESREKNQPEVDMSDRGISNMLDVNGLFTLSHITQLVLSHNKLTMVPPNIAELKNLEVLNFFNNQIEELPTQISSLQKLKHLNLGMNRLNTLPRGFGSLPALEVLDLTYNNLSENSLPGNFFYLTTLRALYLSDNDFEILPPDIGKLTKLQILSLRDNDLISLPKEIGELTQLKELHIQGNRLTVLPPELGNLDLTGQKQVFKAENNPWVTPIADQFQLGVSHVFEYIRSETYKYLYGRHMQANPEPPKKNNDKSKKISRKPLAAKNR
# Chain of UniProt O94762 (O94762 whole entry, looked up): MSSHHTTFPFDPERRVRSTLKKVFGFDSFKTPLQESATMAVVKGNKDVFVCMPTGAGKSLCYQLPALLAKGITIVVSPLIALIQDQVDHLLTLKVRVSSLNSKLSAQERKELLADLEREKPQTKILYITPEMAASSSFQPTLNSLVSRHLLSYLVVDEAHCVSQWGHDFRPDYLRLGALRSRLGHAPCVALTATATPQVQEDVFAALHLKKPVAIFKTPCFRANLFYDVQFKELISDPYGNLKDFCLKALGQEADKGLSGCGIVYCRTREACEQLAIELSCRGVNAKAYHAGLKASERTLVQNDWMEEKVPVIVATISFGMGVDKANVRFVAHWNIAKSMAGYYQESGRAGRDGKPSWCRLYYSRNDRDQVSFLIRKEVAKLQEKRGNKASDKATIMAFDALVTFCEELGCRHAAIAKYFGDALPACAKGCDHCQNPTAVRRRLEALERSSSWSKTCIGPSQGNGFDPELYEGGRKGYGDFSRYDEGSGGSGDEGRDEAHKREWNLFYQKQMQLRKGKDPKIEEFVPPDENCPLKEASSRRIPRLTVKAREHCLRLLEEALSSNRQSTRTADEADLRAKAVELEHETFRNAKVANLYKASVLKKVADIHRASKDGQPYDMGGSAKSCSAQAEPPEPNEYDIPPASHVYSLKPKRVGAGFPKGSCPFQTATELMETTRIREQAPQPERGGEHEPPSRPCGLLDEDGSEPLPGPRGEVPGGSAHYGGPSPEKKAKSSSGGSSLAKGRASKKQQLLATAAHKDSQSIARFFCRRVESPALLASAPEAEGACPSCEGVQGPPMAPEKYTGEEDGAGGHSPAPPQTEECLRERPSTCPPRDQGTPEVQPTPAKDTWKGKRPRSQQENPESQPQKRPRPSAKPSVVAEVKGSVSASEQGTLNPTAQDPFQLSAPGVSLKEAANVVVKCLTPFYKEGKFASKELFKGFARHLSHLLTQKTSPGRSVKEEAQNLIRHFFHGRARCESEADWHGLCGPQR
# Chain of UniProt Q16576 (Q16576 whole entry, looked up): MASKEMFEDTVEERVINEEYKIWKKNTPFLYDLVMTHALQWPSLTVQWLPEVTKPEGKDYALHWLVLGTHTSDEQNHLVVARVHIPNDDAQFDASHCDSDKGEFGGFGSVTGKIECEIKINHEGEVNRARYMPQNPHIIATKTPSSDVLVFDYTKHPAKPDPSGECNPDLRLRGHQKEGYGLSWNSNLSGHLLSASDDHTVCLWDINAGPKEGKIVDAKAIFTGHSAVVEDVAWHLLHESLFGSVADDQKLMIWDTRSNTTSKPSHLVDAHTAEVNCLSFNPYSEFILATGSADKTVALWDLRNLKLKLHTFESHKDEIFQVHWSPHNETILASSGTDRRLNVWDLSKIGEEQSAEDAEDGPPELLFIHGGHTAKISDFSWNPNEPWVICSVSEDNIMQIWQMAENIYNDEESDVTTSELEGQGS
# Chain of UniProt Q8TEB9 (Q8TEB9 whole entry, looked up): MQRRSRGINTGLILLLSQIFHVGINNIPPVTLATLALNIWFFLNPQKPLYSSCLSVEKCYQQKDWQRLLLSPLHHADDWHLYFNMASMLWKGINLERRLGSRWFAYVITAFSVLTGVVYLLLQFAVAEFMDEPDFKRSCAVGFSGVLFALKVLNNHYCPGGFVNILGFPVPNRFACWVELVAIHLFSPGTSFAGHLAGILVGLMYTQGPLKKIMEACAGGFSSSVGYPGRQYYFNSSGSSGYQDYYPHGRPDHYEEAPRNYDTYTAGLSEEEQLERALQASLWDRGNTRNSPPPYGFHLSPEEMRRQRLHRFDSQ
# Chain of UniProt Q9BUV8 (Q9BUV8 whole entry, looked up): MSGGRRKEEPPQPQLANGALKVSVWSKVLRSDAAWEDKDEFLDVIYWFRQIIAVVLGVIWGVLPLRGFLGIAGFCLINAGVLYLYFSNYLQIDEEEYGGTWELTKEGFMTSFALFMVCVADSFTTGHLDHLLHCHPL
# Chain of UniProt Q9UKL0 (Q9UKL0 whole entry, looked up): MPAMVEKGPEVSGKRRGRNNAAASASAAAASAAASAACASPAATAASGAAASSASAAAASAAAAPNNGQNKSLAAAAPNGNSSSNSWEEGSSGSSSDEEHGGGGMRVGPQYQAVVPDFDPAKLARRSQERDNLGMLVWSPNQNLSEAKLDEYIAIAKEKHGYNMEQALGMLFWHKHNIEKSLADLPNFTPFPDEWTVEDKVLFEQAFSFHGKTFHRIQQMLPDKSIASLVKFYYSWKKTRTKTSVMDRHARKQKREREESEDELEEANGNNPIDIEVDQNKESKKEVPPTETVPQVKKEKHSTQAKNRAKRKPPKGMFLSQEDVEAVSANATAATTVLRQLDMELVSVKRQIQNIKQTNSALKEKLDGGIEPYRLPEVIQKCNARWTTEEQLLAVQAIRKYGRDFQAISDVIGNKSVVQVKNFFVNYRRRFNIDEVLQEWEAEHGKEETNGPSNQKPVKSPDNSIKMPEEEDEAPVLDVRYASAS
Target,log2 fold change (vemurafenib),log2 fold change [1],log2 fold change (barasertib),log2 fold change [2],log2 fold change (volasertib),log2 fold change [3],log2 fold change [4],log2 fold change [5],log2 fold change (saracatinib),log2 fold change (sotrastaurin),log2 fold change (alvocidib),log2 fold change (Tubastatin A),log2 fold change [6],log2 fold change (defactinib),log2 fold change [7],log2 fold change (encorafenib),log2 fold change [8],log2 fold change [9],log2 fold change (gefitinib),log2 fold change (alisertib)
RAPGEF4 (UniProt Q8WZA2),0.157,0.077,0.022,0.174,0.049,-0.259,-0.887 (active),0.391,0.037,0.001,-0.367,0.156,0.061,-0.023,0.433,0.018,0.147,0.196,,
RPS6KA3 (UniProt P51812),0.031,0.005,-0.003,,-0.026,0.133,-0.014,0.093,0.078,0.037,0.306,-0.151,,0.433 (active),-0.017,-0.107,0.056,0.049,-0.025,
RECQL5 (UniProt O94762),-0.028,-0.045,0.02,0.069,-0.187,-0.01,0.131,-0.222,0.018,0.003,0.057,-0.053,-0.071,0.068,0.074,0.225,0.016,0.09,0.03,-0.003
RNF113A (UniProt O15541),0.021,-0.012,-0.042,0.04,0.009,-0.056,-0.021,0.017,0.031,-0.056,-0.062,0.05,0.014,-0.013,0.022,-0.019,-0.017,0.015,0.004,-0.015
RBBP7 (UniProt Q16576),0.044,-0.021,-0.072,-0.017,-0.004,-0.002,,,0.021,0.043,,-0.005,0.006,-0.018,-0.125,0.032,-0.021,-0.003,0.006,0.014
RAB5IF isoform 5 (UniProt Q9BUV8),-0.075,0.129,0.142,-0.03,-0.398,,0.928 (active),-0.362,0.009,,0.249,,0,-0.032,-0.011,0.04,-0.125,-0.011,0.131,0.15
RAI14 isoform 2 (UniProt Q9P0K7),0.001,0.066,0.061,-0.019,0.005,0,0.045,-0.011,0.031,0.026,0.019,-0.08,0.003,0.031,0.077,0.012,0.083,0,0.029,-0.018
ROCK1 (UniProt Q13464),0.014,0.004,0.004,0.018,-0.045,0.001,-0.017,0.025,-0.017,0.015,0.004,0.013,-0.029,-0.02,0.039,-0.004,-0.019,0.022,-0.004,-0.045
RNF149 (UniProt Q8NC42),-0.026,-0.15,0.026,,-0.063,-0.162,0.343,0.02,0.021,-0.081,-0.038,-0.047,0.02,0.028,0.004,,,-0.059,-0.075,-0.483 (active)
RSU1 (UniProt Q15404),-0.006,0.005,-0.067,0.026,0.022,0.004,0.405 (active),-0.143,-0.032,-0.019,0.12,0.057,-0.021,-0.042,-0.008,-0.035,-0.035,0.015,0.023,-0.005
RCOR1 (UniProt Q9UKL0),0.028,-0.03,0.108,-0.008,0.003,-0.001,-0.071,0.017,0.001,0.004,-0.031,-0.021,-0.017,-0.039,0.014,0.01,0.115,0.027,-0.011,0.023
RHBDD1 (UniProt Q8TEB9),0.105,-0.08,-0.05,-0.16,-0.074,,0.016,-0.029,,,-0.018,,,0.024,,0.063,0.054,0.02,,
RPN2 (UniProt P04844),0.009,0.008,0.019,0,0.003,-0.003,-0.084,0.033,0.008,0.008,-0.024,0.001,-0.024,-0.006,-0.01,0.041,-0.031,-0.03,0.011,-0.008
RNASEH2B (UniProt Q5TBB1),-0.008,0.034,-0.035,-0.056,-0.044,-0.001,0.026,-0.101,-0.022,0.062,0.05,-0.046,-0.003,0.092,-0.021,0.035,0.338 (active),-0.038,-0.031,-0.031
SERAC1 (UniProt Q96JX3),,,0.142,0.1,,,-0.061,0.051,-0.096,,0.048,,-0.024,,0.149,-0.051,-0.003,,-0.165,-0.412
RECQL4 (UniProt O94761),-0.019,,0.1,0.054,,0.043,-0.254,-0.026,0.043,-0.017,0.042,-0.045,0.104,0.049,-0.02,0.023,0.056,,0.065,0.028
RFNG (UniProt Q9Y644),,,,,,,,,,,,,,,,,,,0.424,-0.003
SEC16A isoform 3 (UniProt O15027),,,,,,0.231,,,0.068,,,-0.008,,,0.023,,,,,
RAD17 (UniProt O75943),-0.091,,0.131,0.017,,0.07,-0.214,-0.027,0.042,-0.004,-0.24,-0.041,,0.111,0.154,0.094,0.026,,0.022,0.029
